Experimental data from PubChem BioAssay AID463173 (ICCB-Longwood Screening Facility, Harvard Medical School, 2010).
About 1,700 (3.3%) of roughly 52,000 compounds were called active. No stated cut-off is given here; in the data, active means survival mostly below about 52% (no sharp cut-off); inactive means mostly above about 56%. This excerpt belongs to a sample that is enriched for actives.

These compounds were tested on Wild type (assay: S. aureus survival, RN4220 and DeltatarO strains – OD600, teichoic acid synthesis inhibitors, primary screen (AID 463173)). Conditions: S. aureus RN4220 wild type/DeltatarO growth, OD600, 18 h, active compounds read low, screened at 18.75 µg/mL (by protocol).
For `Cc1ccccc1CN1CCc2nc(N3CCN(c4ccccn4)CC3)ncc2C1`, the survival was 71% (inactive).
In the case of `COc1ccc(-n2c(=O)c3c(c4cc(OC)ccc4n3C)n(CC(=O)NCC3CCCO3)c2=O)cc1` (stereo unspecified), the survival is reported as 83% (inactive).
With `O=C(c1cnc2c(c1)COc1ccc(Cl)cc1-2)c1ccccc1O` the survival was 131% (inactive).
For `CC1Cc2ccccc2N1S(=O)(=O)c1nnc(NC(=O)c2cccc(F)c2)s1` (stereo unspecified), the survival was 10% (active).
With `Cc1ccc(-c2nc3sc(CCNS(=O)(=O)c4cc(F)ccc4F)c(C)n3n2)cc1` the survival was -4% (active).
`CN(C)CC(O)C1CCOC(C)(C)C1` (stereo unspecified) was tested, and the survival was 111% (inactive).
In the case of `Cc1cc(C)c(Cn2c3ccccc3c3cnn(CC(=O)N4CCCCC4)c(=O)c32)c(C)c1`, the survival is reported as 125% (inactive).
With `COc1cccc(Cn2c(CNC(=O)C(C)C)nc3cccnc32)c1` the survival was 80% (inactive).
For `CCC(C)Cn1c(/C=C/c2ccccc2)nc2ccccc21` (stereo unspecified), the survival was 1% (active).
For `CCOc1ccc(NC(=O)Cn2c(=O)oc3cc(S(=O)(=O)NC4CCCC4)ccc32)cc1`, the survival was 81% (inactive).
With `Cc1cccc(NC(=O)Cn2nnc(C(=O)Nc3ccccc3Br)c2N)c1C` the survival was 0% (active).
With `CCOC(=O)c1cnc2c(ccc3ccccc32)c1Nc1ccc(OCC)cc1` the survival was -2% (active).
With `CCCN1C(=O)c2ccccc2CC1(C)C(=O)NC1CCCCC1` (stereo unspecified) the survival was 85% (inactive).
`COc1ccc(CNC(=O)CCc2c(C)nc3nc(CNC(=O)OC(C)(C)C)nn3c2C)cc1` was tested, and the survival was 77% (inactive).
For `Cc1c(C(=O)NCc2ccc(N(C)C)cc2)oc2c1-c1nn(Cc3cccc(Cl)c3)cc1CC2`, the survival was 91% (inactive).
With `CC1=C(c2ccc(C)cc2)S(=O)(=O)N(Cc2ccc(C(=O)Nc3ccccc3C)cc2)C1=O` the survival was 78% (inactive).
For `COc1ccc(NC(=O)COc2ccc(S(=O)(=O)NC3CCCCC3)cc2)cc1OC`, the survival was 74% (inactive).
In the case of `COc1ccc(CNC(=O)CCC2N=C3c4ccccc4N=C(SCc4ccc(F)cc4)N3C2=O)cc1` (stereo unspecified), the survival is reported as 82% (inactive).
In the case of `Cc1cccc(Cc2c(C)nc3nc(SCC(=O)NCc4ccccc4)nn3c2C)c1`, the survival is reported as 71% (inactive).
In the case of `COc1ccccc1CNC(=O)CCC(=O)N1CC2CCCN2c2ccccc21` (stereo unspecified), the survival is reported as 80% (inactive).
With `CCN1CCC(N(Cc2cccc(OC)c2)C(=O)Nc2ccc(C)cc2Cl)CC1` the survival was 53% (inactive).
In the case of `COc1ccc(S(=O)(=O)c2cnc3ccc(Cl)cc3c2N2CCCCC2C)cc1` (stereo unspecified), the survival is reported as 23% (inactive).
For `COc1ccc2cc3cc(C(=O)Nc4cc(C)c(Cl)cc4OC)oc3nc2c1`, the survival was 88% (inactive).
`Cc1sc(NC(=O)C2c3ccccc3Oc3ccccc32)c(C(=O)OC(C)C)c1C` was tested, and the survival was 62% (inactive).
With `O=C(NCCSCc1c(F)cccc1Cl)C1CCN(S(=O)(=O)Cc2ccccc2)CC1` the survival was 87% (inactive).
With `Cc1ccccc1NC(=O)Cn1c(SCC(=O)Nc2ccc(F)cc2)nc2ccccc21` the survival was 76% (inactive).
With `COc1ccc2nc3oc(C(=O)Nc4cccc(C(F)(F)F)c4)cc3cc2c1` the survival was 66% (inactive).
`Cc1cccc(C(=O)Nc2ccc(N3CCN(c4ccc(F)cc4)CC3)c(C(=O)O)c2)c1` was tested, and the survival was 63% (inactive).
For `COC(=O)c1c(NC(=O)/C(C#N)=C/c2ccccc2)sc2c1C(C(=O)OC)CC2` (stereo unspecified), the survival was 82% (inactive).
`COc1ccc(-n2c(-c3ccco3)nc3c(cnn3-c3ccc(Cl)cc3)c2=O)cc1` was tested, and the survival was 90% (inactive).
With `Cc1nc(-c2ccccc2)sc1-c1ccc(SCC(=O)Nc2ccc(F)cc2F)nn1` the survival was 30% (inactive).
`O=c1c(S(=O)(=O)c2ccccc2)cn(Cc2ccc(F)cc2)c2cc(N3CCCCC3)c(F)cc12` was tested, and the survival was 74% (inactive).
`CC(=O)N1CCCC1c1nc2ccccc2n1Cc1cccc(C)c1` (stereo unspecified) was tested, and the survival was 85% (inactive).
In the case of `CC(C)OCCCNC(=O)C(=O)Nc1c2c(nn1-c1ccccc1)CS(=O)(=O)C2`, the survival is reported as -6% (active).
For `Cc1c(CCNS(=O)(=O)c2ccccc2)sc2nc(-c3ccc(Cl)cc3)nn12`, the survival was 1% (active).
`CCOc1ccc(N2CC(NC(=O)CCc3ccccc3)CC2=O)cc1` (stereo unspecified) was tested, and the survival was 78% (inactive).
In the case of `CCOc1ccc(-c2cn3c(n2)sc2cc(C(=O)NCCCN4CCCCCC4)ccc23)cc1`, the survival is reported as -1% (active).
For `Cc1ccc(C)c(NC(=O)N2CCN(C(=O)c3nsc4ccccc34)CC2)c1`, the survival was 69% (inactive).
For `Cc1cccc(NC(=O)c2ccc(F)c(S(=O)(=O)N3CCN(c4ccc(F)cc4)CC3)c2)c1`, the survival was -3% (active).
With `COc1ccc(Br)cc1CNC(=O)c1cc(=O)[nH]c2ccc(S(=O)(=O)N3CCCCC3C)cc12` (stereo unspecified) the survival was 105% (inactive).
With `Cc1cc(C)c2nc(N(Cc3cccnc3)C(=O)c3ccc(S(=O)(=O)N(C)C)cc3)sc2c1` the survival was 57% (inactive).
For `N#Cc1c(NC(=O)c2ccco2)sc2c1CCCC2`, the survival was 104% (inactive).
`CCN(CC)C(=O)Cn1c(SCC(=O)Nc2ccc(C)c(C)c2)nc2ccccc21` was tested, and the survival was 133% (inactive).
For `CCOC(=O)c1nnn(-c2nn3nnnc3c3ccccc23)c1C`, the survival was 101% (inactive).
For `COc1ccc(CCNc2nc(-c3ccccc3OC)cc(C(F)(F)F)n2)cc1OC`, the survival was -8% (active).
`Cc1nn(C(=O)c2cc3sc(Br)cc3[nH]2)c(C)c1C` was tested, and the survival was 97% (inactive).
For `CN1C(=O)Cc2cc(S(=O)(=O)CCC(=O)N3CCN(c4cccc(Cl)c4)CC3)ccc21`, the survival was 83% (inactive).
`CCOc1ccc(C(=O)Nc2ccc(C(=O)OCc3cc(=O)n4c(C)csc4n3)cc2)cc1` was tested, and the survival was 85% (inactive).
For `CCOc1ccc(C(=O)Nc2ccc(OCc3cc(=O)n4cccc(C)c4n3)cc2)cc1`, the survival was 14% (active).
With `CC(C)(C)C1CCc2c(sc(NC(=O)c3cccc(Cl)c3)c2C(N)=O)C1` (stereo unspecified) the survival was 75% (inactive).
`COc1cccc2cc(-c3nc(Nc4cccc(C)c4C)sc3C)c(=O)oc12` was tested, and the survival was 65% (inactive).
For `Cc1ccc(CNS(=O)(=O)c2ccc3c(c2)CC(C)N3C(=O)C2CCC2)cc1` (stereo unspecified), the survival was 97% (inactive).
For `CCc1cccc(-n2nnc(-c3nsc(NC(=O)c4cccs4)n3)c2C)c1`, the survival was -6% (active).
In the case of `CN1CCN(CCCNC(=O)c2cnn(-c3ccc(F)cc3)c2-n2cccc2)CC1`, the survival is reported as 84% (inactive).
For `COc1ccc(NC(=O)C(C)Sc2cc(-c3ccccc3)nc(C)n2)cc1Cl` (stereo unspecified), the survival was 81% (inactive).
For `COc1ccc(CCNC(=O)c2c[nH]n3c(=O)c(Cc4ccccc4Cl)c(C)nc23)cc1OC`, the survival was 0% (active).
With `CCOC(=O)c1cnc2cc(C(F)(F)F)ccc2c1N1CCN(c2cccc(Cl)c2)CC1` the survival was 55% (inactive).
`Nc1cccc(-c2cn3ccsc3n2)c1` was tested, and the survival was 55% (inactive).
`CCN1CCN(c2c(S(=O)(=O)c3ccccc3)cnc3ccc(Cl)cc23)CC1` was tested, and the survival was 119% (inactive).
For `Cc1ccc2cccc(NC(=O)c3ccc(-c4cc(Cl)ccc4Cl)o3)c2n1`, the survival was 71% (inactive).
`Fc1ccc(Nc2ncnc3c2nc2n3CCCC2)cc1` was tested, and the survival was 76% (inactive).
With `CCOC(=O)/C(C#N)=N\Nc1ccccc1OC` the survival was 105% (inactive).
`CN(C)C(=O)c1ccc(S(=O)(=O)NCc2ccc(Cl)cc2)s1` was tested, and the survival was 123% (inactive).
With `CCOC(=O)c1c(C)sc(-c2c(-c3ccc(OC)c(F)c3)[nH]c3[nH]c(=O)[nH]c(=O)c23)c1O` the survival was 111% (inactive).
In the case of `COc1cccc(-c2nnc3sc(CN4CCCCC4)cn23)c1`, the survival is reported as 68% (inactive).
With `NC(=O)CSc1nnc(COc2ccccc2)n1C1CCCCC1` the survival was 110% (inactive).
For `Cc1ccc(NCc2cc3cc4c(cc3n(CC(=O)Nc3ccc(C)cc3)c2=O)OCCO4)cc1`, the survival was 0% (active).
For `Cc1ccc(C)n1-c1nnc(N2CCCC(C(=O)NCc3cccc(F)c3)C2)s1` (stereo unspecified), the survival was 81% (inactive).
`COc1ccc(CNC(=O)CCc2c(C)c3cc4c(C)coc4c(C)c3oc2=O)cc1OC` was tested, and the survival was 82% (inactive).
`COc1ccc(OCC(=O)N2CCN(C(=O)c3cccc(OC)c3)CC2)cc1` was tested, and the survival was 88% (inactive).
In the case of `COc1ccc(S(=O)(=O)c2cnc3cc(OC)c(OC)cc3c2N2CCCC(C)C2)cc1` (stereo unspecified), the survival is reported as 84% (inactive).
`CCOC(=O)c1ccccc1NC(=O)NCc1cccn1Cc1ccc(F)cc1` was tested, and the survival was 84% (inactive).
For `O=C(Nc1ccc(F)cc1)[C@H](Cc1ccccc1)N1Cc2ccccc2C1=O`, the survival was 91% (inactive).
For `O=C(Nc1cccc(Cl)c1)C1CCCN(c2ncnc3c2nc2n3CCCCC2)C1` (stereo unspecified), the survival was 36% (inactive).
In the case of `Cc1ccc2c(c1)-c1c(c(C(=O)NCCc3ccccc3)nn1C)CS2`, the survival is reported as 10% (active).
`COc1ccc(C(=O)N(CC(=O)NC2CCCC2)C2CCCCC2)cc1OC` was tested, and the survival was 106% (inactive).
With `CCOc1ccc(-n2c(=O)c3c(C)c(C)sc3n(CC(=O)C(C)(C)C)c2=O)cc1` the survival was 125% (inactive).
For `CCN(CCCNC(=O)CN1N=C(c2ccccc2)CCC1=O)c1ccccc1`, the survival was -6% (active).
`CCn1c(O)c(/C=C/c2nc3ccccc3n2CC)sc1=S` was tested, and the survival was 108% (inactive).
For `CCc1ccccc1NC(=O)Cn1c(SCc2ccc(F)cc2)nc2ccncc21`, the survival was 48% (inactive).
In the case of `CCn1cc(C(=O)N2CCN(c3cc(C)ccc3C)CC2)c(=O)c2cc(S(=O)(=O)N3CCOCC3)ccc21`, the survival is reported as 81% (inactive).
In the case of `Cc1ccc(NC(=O)c2ccc(CN3CC(=O)N4CCCCC4C3=O)cc2)cc1C` (stereo unspecified), the survival is reported as 73% (inactive).
For `Cc1ccc(C(=O)Nc2ccc(-c3nc4ccccc4s3)c(O)c2)c(C)c1`, the survival was 91% (inactive).
In the case of `CC(=O)C1=C(c2cccc([N+](=O)[O-])c2)N(C(C)=O)n2c(nnc2-c2ccc(C)cc2)S1`, the survival is reported as 85% (inactive).
`O=C(Nc1sc2c(c1C(=O)Nc1cccc(Cl)c1)CCCC2)c1cccs1` was tested, and the survival was 140% (inactive).
With `CCC(=O)C1=C(c2cccc([N+](=O)[O-])c2)N(C(=O)CC)n2c(nnc2-c2ccccc2)S1` the survival was 0% (active).
In the case of `COc1ccc(CC(=O)Nc2sc3c(c2C(=O)Nc2cccc(C)c2)CCCCC3)cc1`, the survival is reported as 63% (inactive).
With `O=C(NCCCN1CCN(c2ccccc2F)CC1)c1nnc(Cc2ccc(Cl)cc2Cl)o1` the survival was 77% (inactive).
For `Cn1c(=O)c2c(-c3ccccc3)n3c(c2n(C)c1=O)C(c1ccc([N+](=O)[O-])cc1)Nc1ccccc1-3` (stereo unspecified), the survival was 21% (inactive).
In the case of `N#C/C(=C\c1ccccc1)C(=O)Nc1sc2c(c1C(N)=O)CCC2`, the survival is reported as 75% (inactive).
For `COc1ccc(-c2[nH]ncc2C(=O)NCc2cccc(F)c2)cc1`, the survival was 78% (inactive).
